Source: PubChem BioAssay
Compounds with a hit are over-represented: about 5.8% of the library has one in this group of screens.
uPA generation: qHTS for Inhibitors of Cell Surface uPA Generation | actives 0.31% (n = 330,000) | cell surface uPA generation assay, qHTS | Potency, µM (highest dose often 38.3 µM), for inactives: top-dose activity change, negative = inhibition, usual class: inhibitors; active means well fitted inhibition curve with a large enough effect; inconclusive means small, poorly fitted or top-dose-only effect; inactive means no such curve, though single readings can be large or run the other way; tested in mouse RAW 264.7 cells; further: potency means the concentration at half of the fitted maximal effect; on the % scale 0 is the no-effect control and ±100 the full control effect; nearly all actives have a fitted effect of over 55% in size
TRPV1 ag: HTS Assay for Compounds that Act as Agonists of the Vanilloid Receptor 1; activation, % at 8.33 µM; Transient receptor potential cation channel subfamily V member 1 (Homo sapiens), Q8NER1; actives 0.19% (n = 320,000); AID 540275, 2011; TRPV1-expressing cells, Fluo-8 calcium influx, agonist mode; in the data active means activation above about 80%; inconclusive means between about 30% and that limit; further: 0% is about no effect
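Cells expressing TRPV1 were dye-loaded with Fluo-8 and read kinetically: 10 s baseline, 3 min after compound (agonist portion), then 2 min after EC20 capsaicin (allosteric enhancer portion). Calcium-bound dye fluorescence at 480/520 nm.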
RORgamma inh: qHTS for inhibitors of ROR gamma transcriptional activity; Drosophila S2 Gal4-RORgamma UAS-luciferase reporter, 20 h; Potency, µM (doses to about 53.6 µM), inactives show at the top dose activity change, negative = inhibition, actives largely listed as inhibitors; actives 5.4% (n = 310,000); Nuclear receptor ROR-gamma (Mus musculus), P51450; further: potency means the concentration at half of the fitted maximal effect; on the % scale 0 is the no-effect control and ±100 the full control effect; nearly all actives have a fitted effect of over 60% in size
Target sequence (P51450 whole entry, looked up, the tested form may be a part): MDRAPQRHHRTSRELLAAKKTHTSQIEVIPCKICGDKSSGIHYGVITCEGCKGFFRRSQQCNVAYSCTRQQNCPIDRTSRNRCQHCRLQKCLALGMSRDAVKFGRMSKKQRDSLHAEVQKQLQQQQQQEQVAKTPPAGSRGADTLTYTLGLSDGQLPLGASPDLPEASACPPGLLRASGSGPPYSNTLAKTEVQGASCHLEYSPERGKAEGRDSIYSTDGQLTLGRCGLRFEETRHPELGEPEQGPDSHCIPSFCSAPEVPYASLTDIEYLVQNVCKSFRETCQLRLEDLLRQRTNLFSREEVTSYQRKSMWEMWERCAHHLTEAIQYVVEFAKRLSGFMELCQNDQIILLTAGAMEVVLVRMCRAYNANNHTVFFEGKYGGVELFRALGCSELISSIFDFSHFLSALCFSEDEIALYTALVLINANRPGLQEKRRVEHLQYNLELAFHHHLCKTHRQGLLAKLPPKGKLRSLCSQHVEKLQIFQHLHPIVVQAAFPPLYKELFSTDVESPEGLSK
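A Gal4/UAS one-hybrid system in insect cells: metallothionein-promoter Gal4–ROR gamma fusion plus Photinus luciferase reporter. Copper sulfate 700 uM final, 20 hr ambient incubation, luminescent detection after 10 min with reagent.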
VP16 counter: VP16 counterscreen qHTS for inhibitors of ROR gamma transcriptional activity; Drosophila S2 Gal4-VP16 UAS-luciferase, luminescence, 20 h; Potency, µM (titrated, usually from 53.6 µM), for the others: at the highest dose activity, negative = inhibition, most hits filed as inhibitors; actives 3.5% (n = 310,000);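 further: Gal4-VP16 expression switched on by copper sulfate through the metallothionein promoter; potency means the concentration at half of the fitted maximal effect; on the % scale 0 is the no-effect control and ±100 the full control effect; nearly all actives have a fitted effect of over 50% in size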
TRPV1 PAM: HTS Assay for Compounds that Act as Potentiators of the Vanilloid Receptor 1; actives 0.02% (n = 320,000); Transient receptor potential cation channel subfamily V member 1 (Homo sapiens), Q8NER1; potentiation, % at 8.33 µM; AID 540277, 2011; TRPV1-expressing cells, Fluo-8 calcium influx, capsaicin EC20 potentiation; in the data active means potentiation above about 80%; inconclusive means between about 30% and that limit; further: 0% is about no effect
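Fluo-8 calcium influx in TRPV1-expressing cells, kinetic read (ex 480/em 520 nm). Compound added and read 3 min for agonist activity, followed by capsaicin at EC20 final and 2 min further read for enhancement.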
* hit, by the source's call; ? = inconclusive; / = no result shown; [ ] = another dose, or the depositor's remark. Unless noted, the call rests on the fitted dose curve; in most records, active means well fitted curve in the direction sought with a large enough effect; inconclusive means small, poorly fitted or top-dose-only effect, or another doubt; inactive means no such curve, though single readings can be large; an effect the other way counts as inactive or inconclusive.

SMILES	uPA generation	TRPV1 ag	RORgamma inh	VP16 counter	TRPV1 PAM
Cc1cc2c(c(=O)o1)[C@@H](O)[C@H]1O[C@@H]1C2=O	/	/	?	-13.3%[10 µM]	/
Cc1oc(-c2ccc3c(c2)OCCO3)cc1C(=O)NCC(=O)O	-0.8%	?	7.08µM*	?	-6.5
S=C1NC[C@H](CC2CCCCC2)N1CCCCC1CCCCC1	8.9%	?	1.12µM*	3.16µM*	-15.6
CCC(C)C(NC(=O)OC(C)(C)C)C(=O)NC1COC2CC(n3cc(C)c(=O)[nH]c3=O)OC12 (stereo unspecified)	/	/	-3.6%	0.4%	/
CCOc1ccc(CNc2nc3ccccc3n2CCN2CCOCC2)cc1	1.6%	4.6	-12.1%	-5.8%	-3.0
Cc1ccc(-c2nnc(NC3CCCC3)s2)cc1	-2.5%	?	11.2µM*	?	-12.8
CCc1sc(C(=O)Nc2cc(S(=O)(=O)N3CCOCC3)ccc2OC)cc1C	1.6%	11.1	/	/	0.7
CS(=O)(=O)c1ccc(S(=O)(=O)N2CCC(CO)(CCCc3ccccc3)CC2)cc1	7.3%	9.6	/	/	-3.4
O=C(NNC(=S)NCC1CCCO1)c1cc(Br)ccc1Cl (stereo unspecified)	1.2%	0.8	3.16µM*	20µM*	2.6
CCCN(CCC)C(=O)c1ccc2c(=O)n(Cc3ccco3)c(=S)[nH]c2c1	10.6%	-1.0	3.16µM*	?	4.0
CN(C)CCCn1c(NC(=O)C2CCCCC2)nc2ccccc21	6.6%	3.5	-3.8%[0.365 µM]	/	-4.1
COc1ccccc1/C=C/C(=O)NCCC1=CCCCC1	1.3%	21.8	5.9%	-5.7%[10 µM]	-5.0
CC(=O)c1cccc(NS(=O)(=O)c2ccc(N/C=C\C(=O)c3ccc(C)cc3)cc2)c1	-5.3%	0.3	-34.8%	?	6.3
COc1ccc(-c2cc(-c3c(O)c(OC)c4occc4c3OC)[nH]n2)cc1	/	0.1	?	?	5.1
COc1ccc(-c2noc(CCCC(=O)NC3CCCCC3)n2)cc1	-4.3%	3.9	78.8%	15.8µM*	3.6
COc1cc(OC)cc(C(=O)NC(=S)N2CCCCC2c2cccnc2)c1 (stereo unspecified)	-10.8%	-4.2	38.4%	3.98µM*	-4.9
Cc1ccc(CSC2=Nc3sccc3C3=NC(=O)CN23)cc1	-0.5%	1.0	34.6%	-4.0%	-1.3
COc1ccc(/C=N/NC(=O)c2ccc(N(C)S(=O)(=O)c3ccccc3)cc2)c(OC)c1	-11.0%	-2.1	10µM*	-4.7%	29.5
CCOc1cc(C2C(C#N)=C(N)OC(C)=C2C(C)=O)cc(Br)c1O (stereo unspecified)	6.3%	-11.9	-13.6%	10.2%	-20.3
CSc1ccc(/C=N/NC(=O)c2cccc(O)c2)cc1	-9.6%	-0.8	-39.6%	2.24µM*	12.8
C#CCOCCOCCOCCNc1nc(N2CCN(C(=O)[C@H]([C@@H](C)CC)n3cc([C@@H](N)CO)nn3)CC2)nc(N2CCN(C(=O)[C@H](Cc3cc4ccccc4[nH]3)n3cc([C@@H](N)Cc4ccc(O)cc4)nn3)CC2)n1	/	0.4	-19.1%	11.8%	-10.1
COc1ccc(/C=C/C(=O)Nc2cc(C)nn2-c2nc3ccccc3[nH]2)cc1	-4.2%	?	1.78µM*	2.51µM*	-5.5
CCN(CC)c1ccc(/C=N/NC(=O)OC)c(O)c1	-12.6%	15.7	?	?	-8.1
CN(CC(=O)Nc1ccc(Cl)c(C(F)(F)F)c1)C(=O)CCCNC(=O)c1ccc(Cl)cc1	8.91µM*	-0.4	/	/	24.1
COc1ccccc1CN1CC[C@@]2(CCCN(C(=O)c3cnccn3)C2)C1	/	/	-32.6%	1.5%	/
SMILES	uPA generation	TRPV1 ag	RORgamma inh	VP16 counter	TRPV1 PAM
S=C(Nc1ccccc1Cl)NC1CCN(Cc2ccccc2)CC1	-4.1%	5.2	-24.5%	5.8%	-2.6
O=S(=O)(Nc1ccccc1N1CCCCC1)c1ccc(Cl)s1	11.9%	14.9	-7.7%	-14.0%	-28.7
O=S(=O)(Nc1cc(O)cc2cccnc12)c1ccc(Cl)s1	/	/	3.98µM*	?	/
Cc1cc(C)c(S(=O)(=O)Nc2cnc3ccccc3c2)c(C)c1	-3.7%	0.6	5.5%	-10.2%	4.4
O=C(C#Cc1ccccc1)c1ccc([N+](=O)[O-])cc1	-8.9%	19.1	11.2µM*	7.94µM*	7.6
CSc1ccccc1NC(=O)CN(C)CC(=O)Nc1ccccc1C(F)(F)F	2.1%	8.9	8.91µM*	3.4%[10 µM]	-3.7
CCCCCCC1=Cc2cc(OC)c(OC)cc2C(C(C(C)=O)C(=O)OC)O1 (stereo unspecified)	/	/	40.8%[10 µM]	10.5%[10 µM]	/
O=C(NC(Cc1ccccc1)c1nc2ccccc2[nH]1)c1ccc(Cl)c([N+](=O)[O-])c1 (stereo unspecified)	3.6%	4.5	?	?	-5.9
O=C1CC(C(=O)Nc2ccccc2)S/C(=N\NC(=O)c2ccccc2Cl)N1 (stereo unspecified)	5.0%	-1.9	3.16µM*	5.01µM*	-1.1
CCCOc1ccc(-c2nnc(-c3ccco3)o2)cc1	-5.3%	-1.8	4.47µM*	?	?
O=C(NCCCc1ccccc1)Nc1ccccc1	1.4%	?	30.3%	3.8%	-16.8
O=C(O)C1=CC(=C(c2ccc(O)c(C(=O)O)c2)c2ccc(O)c(C(=O)O)c2)C=CC1=O	/	-1.2	2.1%	5.8%	9.3
CS(=O)(=O)ON=C1CCN(S(=O)(=O)c2ccccc2)CC1	1.7%	2.3	-5.2%	-4.3%	-1.9
Cc1ccc(C)c(S(=O)(=O)N2CCN(C(=O)C3CC3C)CC2)c1 (stereo unspecified)	-4.0%	7.2	/	/	-9.3
Brc1ccc2[nH]c3c(c2c1)CCC3	3.2%	/	8.8%	4.4%	/
CCC1CCCCN1C(=S)NC1CCCCC1 (stereo unspecified)	1.7%	5.7	10µM*	?	9.7
CCCOc1cccc(C2C(C(=O)c3ccc(C)o3)=C(O)C(=O)N2c2nc(C)c(C(C)=O)s2)c1 (stereo unspecified)	-4.1%	10.2	14.1µM*	-2.1%	-13.0
O=C(NCC1CCCO1)c1cc(S(=O)(=O)Nc2ccc(Br)cc2)ccc1Cl (stereo unspecified)	5.1%	1.9	43.1%	-10.7%	5.8
CC1CC(C)(C)NC(=S)N1CC(=O)N(C)Cc1ccccc1 (stereo unspecified)	1.2%	0.2	17.8µM*	-20.4%	16.6
N=c1oc2cc(O)ccc2cc1C(=O)Nc1ccc(Cl)cc1	-15.3%	5.8	2.24µM*	2µM*	-16.6
Cc1ccccc1CS(=O)(=O)CCC(=O)N1CCN(c2ccc(N3CCOCC3)nn2)CC1	0.6%	-9.0	-22.3%	5.1%	-4.9
O=C(NC(=S)NCc1ccc(-c2nc3ccccc3s2)cc1)c1ccco1	0.4%	4.5	7.08µM*	5.62µM*	1.9
Cc1cccc(NC(=O)Nc2cnccn2)c1C	-3.2%	8.5	-38.4%	3.9%	-15.9
O=C(NCc1ccccn1)c1ccc(S(=O)(=O)Nc2ccccc2F)cc1	2.1%	-5.0	-7.2%	8.2%	?
C/C(=N\Nc1nc(C(=O)O)cs1)c1ccccc1	-2.5%	-0.5	0.631µM*	5.01µM*	3.0
C[C@@H](c1ccccc1)N1C(=O)[C@H]2[C@@H]3[C@H](O)C=CC(=O)[C@H]3CC[C@H]2C1=O	/	/	?	-12.5%[10 µM]	/
O=C1C(Cl)=C(NCCCO)C(=O)c2ccccc21	-13.6%	2.6	11.2µM*	?	-2.7
COc1ccc(-c2cc(=O)c3cc(F)ccc3[nH]2)cc1	-1.8%	11.3	-1.7%[96.6 µM]	1.0%[96.6 µM]	-16.7
Cc1ccc(S(=O)(=O)NCc2ccncc2)cc1C	-5.2%	-1.1	11.2µM*	3.98µM*	7.2
